A short description of assay [1]: NCI Yeast Anticancer Drug Screen. Data for the rad50 strain (AID 155).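 Also: 0% = growth of vehicle-only cultures of the same strain.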 Particulars: S. cerevisiae rad50 strain growth inhibition, active compounds read high. Summed up:
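Cells are treated with compound, grown, and their growth is then scored against vehicle-only cultures of the same repair-deficient yeast strain.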

Assay [2] in a line: NCI Yeast Anticancer Drug Screen. Data for the mec2-1 strain (AID 157). To be noted: S. cerevisiae mec2-1 strain, active compounds read high. Summed up:
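Growth inhibition is read against vehicle-treated controls after compound exposure of the mec2-1 yeast strain, which is defective in DNA damage repair or cell cycle control.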

The nature of assay [3]: NCI Yeast Anticancer Drug Screen. Data for the sgs1 mgt1 strain (AID 161).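 Also: 0% = growth of cultures given vehicle only.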 Particulars: S. cerevisiae sgs1 mgt1 strain, active compounds read high. Summed up:
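Yeast cells carrying a defined DNA-repair defect were exposed to test compounds. Growth inhibition was measured relative to vehicle-treated controls.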

Assay [4] is described as follows: NCI Yeast Anticancer Drug Screen. Data for the cln2 rad14 strain (AID 165).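 Also: 0% = growth equal to vehicle treated cultures.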 Particulars: S. cerevisiae cln2 rad14 strain, active compounds read high. Summed up:
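Growth inhibition, relative to vehicle-treated controls, is the read-out. The test organism is a yeast strain with defined genetic alterations, cln2 rad14.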

The nature of assay [5]: NCI Yeast Anticancer Drug Screen. Data for the bub3 strain (AID 167). Particulars: S. cerevisiae bub3 mutant strain, active compounds read high. Summed up:
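Part of a panel of yeast mutants defective in DNA damage repair or cell cycle regulation. Each strain is grown with compound, and inhibition is calculated relative to solvent-treated cultures.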

The nature of assay [6]: NCI Yeast Anticancer Drug Screen. Data for the mlh1 rad18 strain (AID 175). Particulars: S. cerevisiae mlh1 rad18 strain growth inhibition, active compounds read high. An outline of the steps: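 Cells of a genetically altered yeast strain, deficient in DNA damage repair, were treated with compound. Their growth was then compared with that of vehicle-treated cultures to give inhibition.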

Where [7] appears, read: at 5.0 µM (retest, dose inferred, filed as 0.5).
Setting [8] is: at 50.0 µM (retest, dose inferred, filed as 5.0).

This is part of a sample that, as a whole, favours compounds with a hit. Of some 79,000 tested, about 15% had one in any assay. Values without a mark were called inactive. Active and inactive are the calls of the source. Rule as the data show it: active = growth inhibition above about 70%; inactive = the rest.

On to `O=C(Nc1cccc(Cl)c1)c1ccc([N+](=O)[O-])cc1`, for which the growth inhibition is 10% in assay [1] (setting [7]); 8% in assay [1] (setting [8]); -8.65% in assay [1] (at 50.0 µM); -11% in assay [2] (setting [7]); -6% in assay [2] (setting [8]); -10.8% in assay [2] (at 50.0 µM). Further, the growth inhibition is 6% in assay [3] (setting [7]); 4% in assay [3] (setting [8]); -12.7% in assay [3] (at 50.0 µM); 4% in assay [4] (setting [7]); 17% in assay [4] (setting [8]); -27.4% in assay [4] (at 50.0 µM). Also, the growth inhibition was 23% in assay [5] (setting [7]); 32% in assay [5] (setting [8]); -6.8% in assay [5] (at 50.0 µM); 17% in assay [6] (setting [7]); 26% in assay [6] (setting [8]); -0.9% in assay [6] (at 50.0 µM).
On to `O=[N+]([O-])c1ccc2nc(CCl)[nH]c2c1`, for which the growth inhibition in assay [1] (setting [7]) was 46%; in assay [1] (setting [8]), 80% (active); in assay [1] (at 50.0 µM), 73.2% (active); in assay [2] (setting [7]), 37%; in assay [2] (setting [8]), 74% (active); in assay [2] (at 50.0 µM), 65.5%. Moreover, the growth inhibition was 42% in assay [3] (setting [7]); 83% (active) in assay [3] (setting [8]); 75% (active) in assay [3] (at 50.0 µM); 35% in assay [4] (setting [7]); 56% in assay [4] (setting [8]); 61% in assay [4] (at 50.0 µM). Besides, the growth inhibition in assay [5] (setting [7]) is 43%; in assay [5] (setting [8]), 84% (active); in assay [5] (at 50.0 µM) it was 74% (active); in assay [6] (setting [7]) it was 49%; in assay [6] (setting [8]), 87% (active); in assay [6] (at 50.0 µM) it was 73.3% (active).
For `CC(=O)Nc1ccc(NC(=S)Nc2ccc(NC(C)=O)cc2)cc1`, the growth inhibition in assay [1] (setting [7]) is 97% (active); in assay [1] (setting [8]), 99% (active); in assay [1] (at 50.0 µM), 92% (active); in assay [2] (setting [7]), 47%; in assay [2] (setting [8]), 100% (active); in assay [2] (at 50.0 µM), 15%. The growth inhibition in assay [3] (setting [7]) was 68%; in assay [3] (setting [8]) it was 100% (active); in assay [3] (at 50.0 µM), -1.7%; in assay [4] (setting [7]), 43%; in assay [4] (setting [8]), 99% (active); in assay [4] (at 50.0 µM), -5.1%. Further, the growth inhibition was 62% in assay [5] (setting [7]); 100% (active) in assay [5] (setting [8]); 0.6% in assay [5] (at 50.0 µM); 82% (active) in assay [6] (setting [7]); 99% (active) in assay [6] (setting [8]); 13.8% in assay [6] (at 50.0 µM).
Regarding `CN(C)c1ccc(C(c2cc3c(cc2O)OCO3)N2CCCC2)cc1` (stereo not given), the growth inhibition was 7% in assay [1] (setting [7]); 99% (active) in assay [1] (setting [8]); 99.2% (active) in assay [1] (at 50.0 µM); 15% in assay [2] (setting [7]); 99% (active) in assay [2] (setting [8]); 99.4% (active) in assay [2] (at 50.0 µM). In addition, the growth inhibition in assay [3] (setting [7]) was -3%; in assay [3] (setting [8]), 99% (active); in assay [3] (at 50.0 µM), 99.2% (active); in assay [4] (setting [7]) it was -3%; in assay [4] (setting [8]), 99% (active); in assay [4] (at 50.0 µM) it was 99.1% (active). The growth inhibition in assay [5] (setting [7]) was 0%; in assay [5] (setting [8]), 99% (active); in assay [5] (at 50.0 µM), 99.4% (active); in assay [6] (setting [7]), -7%; in assay [6] (setting [8]) it was 99% (active); in assay [6] (at 50.0 µM) it was 99.2% (active).
Turning to `CC(C)OCc1cccc2ccnc(COC(C)C)c12`, the growth inhibition in assay [1] (setting [7]) is -20%; in assay [1] (setting [8]), 53%; in assay [1] (at 50.0 µM), 20.8%; in assay [2] (setting [7]), 8%; in assay [2] (setting [8]) it was 14%; in assay [2] (at 50.0 µM), 25.6%. The growth inhibition in assay [3] (setting [7]) was -10%; in assay [3] (setting [8]), 35%; in assay [3] (at 50.0 µM), 24.9%; in assay [4] (setting [7]) it was -15%; in assay [4] (setting [8]), 87% (active); in assay [4] (at 50.0 µM), 20.6%. Moreover, the growth inhibition in assay [5] (setting [7]) was -11%; in assay [5] (setting [8]), 91% (active); in assay [5] (at 50.0 µM), 20.2%; in assay [6] (setting [7]) it was 28%; in assay [6] (setting [8]), 50%; in assay [6] (at 50.0 µM), 25.1%.
On to `CC(C)CCC(C)(C)c1cc(O)ccc1O`, for which the growth inhibition is 35% in assay [1] (setting [7]); 99% (active) in assay [1] (setting [8]); 98.4% (active) in assay [1] (at 50.0 µM); 13% in assay [2] (setting [7]); 99% (active) in assay [2] (setting [8]); 99.5% (active) in assay [2] (at 50.0 µM). In addition, the growth inhibition was 16% in assay [3] (setting [7]); 98% (active) in assay [3] (setting [8]); 75.7% (active) in assay [3] (at 50.0 µM); 14% in assay [4] (setting [7]); 92% (active) in assay [4] (setting [8]); 87.5% (active) in assay [4] (at 50.0 µM). Besides, the growth inhibition in assay [5] (setting [7]) is 79% (active); in assay [5] (setting [8]) it was 98% (active); in assay [5] (at 50.0 µM), 98.8% (active); in assay [6] (setting [7]), 35%; in assay [6] (setting [8]), 99% (active); in assay [6] (at 50.0 µM), 97.6% (active).
For `CN(C)C[N+](C)(C)Cc1ccc(C[N+](C)(C)C[N+](C)(C)Cc2ccc(CCl)cc2)cc1`, the growth inhibition in assay [1] (setting [7]) is 0%; in assay [1] (setting [8]), -2%; in assay [1] (at 50.0 µM), 83% (active); in assay [2] (setting [7]), -36%; in assay [2] (setting [8]), -1%; in assay [2] (at 50.0 µM), 20.4%. The growth inhibition in assay [3] (setting [7]) was -2%; in assay [3] (setting [8]) it was -1%; in assay [3] (at 50.0 µM), 69.5%; in assay [4] (setting [7]), 0%; in assay [4] (setting [8]) it was -1%; in assay [4] (at 50.0 µM), 45%. For the same compound, the growth inhibition is -8% in assay [5] (setting [7]); -1% in assay [5] (setting [8]); 66.2% in assay [5] (at 50.0 µM); -2% in assay [6] (setting [7]); -1% in assay [6] (setting [8]); 52.5% in assay [6] (at 50.0 µM).
With `C/C=C(\C)[C@H](O)C(COCc1ccccc1)NS(=O)(=O)c1ccc(C)cc1` (stereo not given in full), the growth inhibition is -5% in assay [1] (setting [7]); 44% in assay [1] (setting [8]); 30.1% in assay [1] (at 50.0 µM); -3% in assay [2] (setting [7]); 26% in assay [2] (setting [8]); 98.5% (active) in assay [2] (at 50.0 µM). For the same compound, the growth inhibition is -7% in assay [3] (setting [7]); 43% in assay [3] (setting [8]); 36.8% in assay [3] (at 50.0 µM); -2% in assay [4] (setting [7]); 47% in assay [4] (setting [8]); 22.6% in assay [4] (at 50.0 µM). The growth inhibition in assay [5] (setting [7]) is -3%; in assay [5] (setting [8]), 51%; in assay [5] (at 50.0 µM), 97.5% (active); in assay [6] (setting [7]) it was -4%; in assay [6] (setting [8]), 36%; in assay [6] (at 50.0 µM) it was 58.5%.
`O=C(CSc1nnc(-c2ccc(N=Cc3ccc(Cl)cc3)cc2)o1)Nc1ccccc1Cl`: the growth inhibition in assay [1] (setting [7]) is 22%; in assay [1] (setting [8]), 57%; in assay [1] (at 50.0 µM), 54.8%; in assay [2] (setting [7]), -10%; in assay [2] (setting [8]), 44%; in assay [2] (at 50.0 µM), -11.8%. Moreover, the growth inhibition in assay [3] (setting [7]) was 7%; in assay [3] (setting [8]), 40%; in assay [3] (at 50.0 µM), 6.25%; in assay [4] (setting [7]) it was 14%; in assay [4] (setting [8]), 28%; in assay [4] (at 50.0 µM), -54.5%. The growth inhibition in assay [5] (setting [7]) was -1%; in assay [5] (setting [8]), 20%; in assay [5] (at 50.0 µM) it was -11.8%; in assay [6] (setting [7]), 2%; in assay [6] (setting [8]), 58%; in assay [6] (at 50.0 µM) it was 20.4%.
For the compound `CC1(c2ccc3ccccc3c2)C(C#N)(C#N)C1(C#N)C#N`, the growth inhibition is 87% (active) in assay [1] (setting [7]); 92% (active) in assay [1] (setting [8]); 91.4% (active) in assay [1] (at 50.0 µM); 94% (active) in assay [2] (setting [7]); 94% (active) in assay [2] (setting [8]); 92% (active) in assay [2] (at 50.0 µM). The growth inhibition was 97% (active) in assay [3] (setting [7]); 96% (active) in assay [3] (setting [8]); 88% (active) in assay [3] (at 50.0 µM); 62% in assay [4] (setting [7]); 93% (active) in assay [4] (setting [8]); 83.2% (active) in assay [4] (at 50.0 µM). Besides, the growth inhibition in assay [5] (setting [7]) is 96% (active); in assay [5] (setting [8]), 93% (active); in assay [5] (at 50.0 µM), 91.2% (active); in assay [6] (setting [7]), 97% (active); in assay [6] (setting [8]), 93% (active); in assay [6] (at 50.0 µM), 87.7% (active).
